Read-outs that look alike come from different tables or passages of the source. In all, about 13,000 compounds went through this assay and about 3,200 (25%) showed an effect of 50% or more. The list shows a part of the results.
Tested on: P. falciparum stage V gametocytes
Parameters: BacTiter-Glo ATP luminescence viability of purified stage V gametocytes in 384-well plates, per cent inhibition versus DMSO
Conditions: 48 h, 5 µM, inhibitor

Compound | % Inhibition [%] | % Inhibition (% Inhibition) [%]
CCCC(=O)Nc1ccc(OCCCCN(Cc2ccccc2C(F)(F)F)c2ccc(C(F)(F)F)c(C#N)c2)cc1 [TCMDC-133359] | 32.41 | –
COc1cc(NC(=O)/C=C/c2cc(F)cc(F)c2F)cc(OCCN2CCC3(CC2)OCCO3)c1 [TCMDC-140933] | -20.54 | –
CNC(=O)c1ccc2[nH]cc(C3CCN(CC4CCN(C(=O)/C=C/c5ccc(Cl)c(Cl)c5)CC4)CC3)c2c1 [TCMDC-139980] | -32.3 | –
O=C(NCCCCN1CCC(c2ccc(C(F)(F)F)cc2C(F)(F)F)CC1)c1ccc(NC(=O)c2ccc(Cl)cc2)cc1 [TCMDC-138343] | -51.81 | –
CN(CCN(C)C(=O)NCc1ccccc1)C(=O)NCc1ccccc1 [TCMDC-138997] | -5.894 | –
Cc1[nH]c(C)c(-c2ccc(-c3ccccc3)nc2)c(=O)c1Br [TCMDC-136158] | 42.67 | –
CCC1(C)N=C(N)N=C(N)N1c1ccccc1 (stereo not drawn) [TCMDC-131294] | 1.322 | –
CCn1c(SCc2ccc(F)cc2)nc2sc3c(c2c1=O)CCN(C)C3 [TCMDC-124551] | 44.44 | –
CCOC(=O)CCCc1cc(NC2CCN(C)CC2)nc(Nc2ccc(OC)cc2)n1 [TCMDC-134017] | -45.24 | –
O=C(O)C(F)(F)F.c1cc(-c2ccc(CNCc3ccsc3)cc2)cc(-c2nc3ccccc3[nH]2)c1 [TCMDC-132563] | -10.09 | –
Cc1[nH]nc2cc(Nc3ccnc(Nc4ccc(CN5CCOCC5)cc4)n3)ccc12 [TCMDC-138633] | 14.24 | –
COc1ccc(Nc2ncc3c(-c4cccc(NC(=O)CC(C)C)c4)c[nH]c3n2)cc1OC [TCMDC-135246] | 51.08 | –
O=C(CC(c1ccccc1)c1ccccc1O)N1CCOCC1 (stereo not drawn) [TCMDC-125747] | -30.1 | –
O=C(NCCCCN1CCCC2c3ccc(O)cc3CCC21)c1ccc(-c2ccccc2)cc1 (stereo not drawn) [TCMDC-139083] | – | -83.61
CCCNC(=O)CN1CN(c2ccccc2)C2(CCN(C(=O)c3ccc(C(C)(C)C)cc3)CC2)C1=O [TCMDC-125173] | -65.45 | –
COc1ccc(NC(=O)CCNc2cc(C)nc(NCc3cccc(C)c3)n2)cc1 [TCMDC-134883] | 59.29 | –
CCN(CC)CCNC(=O)c1ccc(NC(=O)c2cn(-c3ccccc3)nc2-c2cccs2)cc1 [TCMDC-124032] | 29.35 | –
Cc1cc2c(cc1C(F)(F)F)N(C(=O)Nc1ccc(C(=O)NCCN3CCCC3)cc1)CC2 [TCMDC-139870] | 3.174 | –
Oc1c(C(Nc2nc3ccccc3s2)c2ccccc2)ccc2cccnc12 (stereo not drawn) [TCMDC-125565] | 82.54 | –
O=C(Nc1cccc(-c2ccc(CN3CCCC3)cc2)c1)c1ccc(Cl)cc1 [TCMDC-132630] | 10.82 | –
Cc1c2ccncc2c(C)c2c1[nH]c1ccccc12 [TCMDC-125546] | -37.29 | –
CCCNCc1ccc(-c2ccc(CN(CCOC)C(=O)c3nn(-c4ccccc4)nc3C)cc2)nc1 [TCMDC-141549] | 77.73 | –

Compound | % Inhibition [%] | % Inhibition (% Inhibition) [%]
NCc1ccc(CNCc2cccc(-c3ccc(-c4nc5cc(C(F)(F)F)ccc5[nH]4)cc3)c2)cc1 [TCMDC-132811] | 93.89 | –
Cc1nc(C)c(CC(=O)Nc2ccc(-c3cccc(-c4nc5ccc(C(F)(F)F)cc5[nH]4)c3)cc2)s1 [TCMDC-136996] | -50.06 | –
O=C(NC1CCCCC1)N(Cc1ccc(-c2ccc(CNCc3ccc4c(c3)OCO4)cc2)cc1)C1CCN(Cc2ccccc2)CC1 [TCMDC-140641] | 57.56 | –
CCCc1cc(Cc2cnc(N)nc2N)cc(CCC)c1OCCCCC(=O)O [TCMDC-137293] | -0.4294 | –
O=C(/C=C/c1ccc(Cl)c(Cl)c1)NCCCCCN1CCC(NC(=O)Nc2cccc(Cl)c2F)CC1 [TCMDC-135721] | -53.7 | –
Cc1ccc2c(=O)n(C)c(=O)n(C)c2n1 [TCMDC-123937] | 60.67 | –
COc1ccccc1C1CN(CCNC(=O)c2ncc(C)[nH]2)Cc2ccccc2O1 (stereo not drawn) [TCMDC-124657] | -1.409 | –
CS(=O)(=O)c1ccc(CNCc2ccc(-c3ccc(-c4nc5ccc(F)cc5[nH]4)s3)cc2)cc1 [TCMDC-132900] | 4.618 | –
c1ccc(CCNCc2cccc(-c3ccc(CNc4ccc5ncccc5c4)cc3)c2)cc1 [TCMDC-140724] | 87.5 | –
O=C(Cn1c(CCc2cccc(F)c2F)nc(=O)c2ccccc21)N(Cc1ccc(-c2ccc(C(F)(F)F)cc2)cc1)C1CCN(C2CCSCC2)CC1 [TCMDC-136609] | 103.4 | –
CN(C)c1ccc(CN2CCC(CNC(=O)c3cc(-c4cccc(F)c4)cs3)C2)cc1 (stereo not drawn) [TCMDC-134454] | 71.45 | –
Nc1nc(N)c2cc(Cc3ccccc3Cl)cnc2n1 [TCMDC-137918] | -87.91 | –
COc1cccc(-c2nc(Nc3ccncc3)c3ncn(C)c3n2)c1 [TCMDC-141275] | 49.52 | –
CC(C)CNC(=O)c1ccc(-c2cccc(CN3CCC(N4CCCC4)CC3)c2)nc1 [TCMDC-134223] | 24.52 | –
COc1ccc2cc(-c3nc(-c4c(Cl)cccc4Cl)[nH]c3-c3ccnc(NCCC4CCCN4C)c3)ccc2c1 (stereo not drawn) [TCMDC-141248] | 70.07 | –
CCN(CC)CCNC(=O)c1ccc(NC(=O)c2oc3c(Cl)cccc3c2C)cc1 [TCMDC-125463] | 22.65 | –
Cc1cc(CNCCCCCCCNCc2cccc([N+](=O)[O-])c2)ccc1O [TCMDC-140416] | 12.73 | –
O=C(Nc1ccc(-c2nc3ccccc3[nH]2)cc1)c1ccc(Cl)c([N+](=O)[O-])c1 [TCMDC-125730] | 2.294 | –
OC(CN1CCN(c2cccc(Cl)c2)CC1)C(c1ccccc1)c1ccccc1 (stereo not drawn) [TCMDC-123456] | 0.2376 | –
CN(C)CCN(C)Cc1ccc(-c2ccc(NS(=O)(=O)c3cccc4cccnc34)cc2)cc1 [TCMDC-136474] | 21.58 | –
CC(=O)NCCNc1nccc(N2CCc3ncnc(Nc4ccc(OCc5cccc(F)c5)c(Cl)c4)c3C2)n1 [TCMDC-135392] | 4.041 | –
CCC(C)NS(=O)(=O)c1ccc2nc(Nc3ccc(C)c(Cl)c3)n([C@H](C)C(C)(C)C)c2c1 (stereo partly drawn) [TCMDC-136238] | 38.05 | –

Compound | % Inhibition [%] | % Inhibition (% Inhibition) [%]
Cc1cc(-c2cc(Cl)ccc2Cl)no1 [TCMDC-131691] | -15.9 | –
CN(C)CCN(C)Cc1cccc(-c2cccc(NC(=O)c3cccc(C#N)c3)c2)c1 [TCMDC-133360] | 6.032 | –
CC1CCC(NCc2ccc3c(CNC4CCC(C)CC4)c(O)ccc3c2O)CC1 (stereo not drawn) [TCMDC-137587] | -63.23 | –
CC(C)(CNC(=O)[C@@H]1CCCN(Cc2ccc(Cl)cc2)C1)c1nc(-c2ccc(Cl)c(O)c2)c(-c2ccncc2)[nH]1 [TCMDC-141139] | 5.708 | –
CC[C@H](C)CNC(=O)c1cncc(-c2ccc(CNCC3CNCCCO3)cc2)c1 (stereo partly drawn) [TCMDC-134269] | 2.096 | –
CCN(CC)S(=O)(=O)c1ccc(C(=O)Oc2ccccc2N(Cc2ccc(OC)cc2)C2=NS(=O)(=O)c3ccccc32)cc1 [TCMDC-125657] | 32.63 | –
NC(N)=NN=CC(=O)Nc1ccc(Cl)c(Cl)c1 [TCMDC-137466] | -3.448 | –
COc1ccc2c(c1)nc(CN=C(N)N)n2Cc1ccc(Cl)cc1 [TCMDC-142042] | 28.73 | –
COc1ccc2nccc([C@@H](O)CN3CCC(NCc4cc5ccccc5[nH]4)CC3)c2c1 [TCMDC-140520] | 22.46 | –
CN1CCC[C@H]1COc1ccc(CN2CC[C@H](NC(=O)c3ccc(Cl)c(Cl)c3)C2)cc1Cl [TCMDC-140275] | -2.162 | –
CC[C@H](NC(=O)c1c(CN2CCC(N3CCCCC3)CC2)c(-c2ccccc2)nc2cc(O)ccc12)c1ccccc1 [TCMDC-140381] | 13.93 | –
COc1ccc2nccc([C@@H](O)CN3CCC(NC(=O)C(c4cc5ccccc5o4)N4CCN(c5ccccc5OC)CC4)CC3)c2c1 (stereo partly drawn) [TCMDC-140991] | 13.75 | –
O=C(O)C(F)(F)F.O=C1CCCN1CCCNCc1cccc(-c2ccc(-c3nc4ccccc4[nH]3)s2)c1 [TCMDC-132749] | 78.47 | –
CO/C(=C\C=C/c1cc2cc(Cl)c(Cl)cc2[nH]1)C(=O)NC1CC(C)(C)N(C)C(C)(C)C1 [TCMDC-139106] | -40.37 | –
COC(=O)c1ccc(C(=O)NCCCCN2CCC(c3ccc4c(c3OC)CCCC4)CC2)cc1-c1ccc(C(F)(F)F)cc1 [TCMDC-138705] | -64.43 | –
Cc1nc(-c2ccc(-c3ccc(C(=O)Nc4ccc(C(C)C)c(OCCN(C)C)c4)cc3)c(C)c2)no1 [TCMDC-138990] | -34.94 | –
COc1ccc(CNC2CCN(C)CC2)cc1-c1ccc(S(=O)(=O)NC2CCC2)s1 [TCMDC-132254] | 75.62 | –
Cc1cc(N[C@@H](Cc2ccccc2)C(=O)NC2CCCC2)nc(NCCCOC(C)C)n1 [TCMDC-134821] | 40.66 | –
O=C(Cc1c[nH]cn1)Nc1ccc(-c2ccc(-c3nc4ccccc4[nH]3)s2)cc1 [TCMDC-136939] | -25.08 | –
O=C(Nc1ccc(Cl)c(-c2nc3ccccc3[nH]2)c1)c1ccc(-c2ccc(Cl)cc2)o1 [TCMDC-125599] | -11.96 | –
O=C(Nc1ccc(Br)cc1)N(CCN1CCOCC1)CC(O)COCc1ccc(Cl)c(Cl)c1 (stereo not drawn) [TCMDC-141490] | 5.181 | –
CC[C@H]1CN2CC[C@@H]1C[C@@H]2[C@@H](O)c1cc(-c2ccc(F)cc2)nc2ccc(OC)cc12 [TCMDC-141379] | 96.07 | –

Reference: PMC4552634, “A New Set of Chemical Starting Points with Plasmodium falciparum Transmission-Blocking Potential for Antimalarial Drug Discovery” (PLoS ONE, 2015)
